Consider 65 molecules from PubChem BioAssay AID903 (National Center for Advancing Translational Sciences (NCATS), 2007).

SMILES strings stand for the structures. Out of some 55,000 compounds screened, about 340 (0.62%) were called active. Entries that show only a call come without a potency. Roughly 3% stayed inconclusive and do not appear here. The call rests on the fitted dose curve; in most records, active means well fitted cell-killing curve with a large enough effect; inconclusive means small, poorly fitted or top-dose-only effect; inactive means no such curve, though single readings can be large or run the other way. The full list was thinned out, with actives kept by preference.
Potency means the concentration at half of the fitted maximal effect.

The assay can be described thus: qHTS Screen for Compounds that Selectively Target Cancer Cells with p53 Mutations: Cytotoxicity of p53 Null Cells at the Permissive Temperature. Further: nearly all actives have a fitted effect of over 55% in size. Particulars: H1299-neo p53 null cells, ATP luminescence, 24 h, 32C; series mostly up to 46.1 µM. A digest of the protocol:
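ATP-content luminescence in p53-null H1299-neo cells after 24 h compound exposure (up to 46 uM) at 32C permissive temperature; 0% and 100% killing set by DMSO and 100 uM tamoxifen; Hill-equation AC50.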
(In qHTS, concentration-response curves come from the screen itself.)
Turning to `Cc1cccc2c(=O)cc(CSc3ccccc3NC(=O)C(C)C)[nH]c12`, the Potency result is “inactive”.

Regarding `CC(C)C(OC(=O)c1cccs1)C(=O)NC1CCCCC1` (stereo not given), the Potency entry is “inactive”.

With `Cc1nc2ccc(S(=O)(=O)N(CC(=O)Nc3ccc(F)cc3)Cc3ccccc3)cc2s1`, the Potency entry is “inactive”.

For the molecule `CCC(=O)Nc1ccc(C)cc1-c1nc2ccccc2n(Cc2ccccc2)c1=O`, the Potency entry is “inactive”.

Regarding `COc1ccc(CCN2C(=O)C3CC=C(C)CC3C2=O)cc1OC` (stereo not given), the Potency result is “inactive”.

For the molecule `Cc1cc2c(cc3c(SCc4nc(-c5ccccc5)oc4C)nnc(C)n32)o1`, the Potency result is “inactive”.

For the molecule `COc1ccc(N2CCN(S(=O)(=O)CCNC(=O)C(c3ccccc3)c3ccccc3)CC2)cc1`, the Potency entry was “inactive”.

For the molecule `Cc1ccc2[nH]c3c(=O)n(CC(=O)NC(C)C)ncc3c2c1`, the Potency entry is “inactive”.

On to `Cc1ccc(CNC(=O)CCNS(=O)(=O)c2ccc3c(c2)oc(=O)n3C)cc1`, for which the Potency result was “inactive”.

Consider `O=C(OCc1cc(=O)n2nc(C3CC3)sc2n1)c1ccccc1Cl`, for which the Potency result was “inactive”.

With `COc1ccccc1C1C(C(=O)N2CCCCC2)=C(C)Nc2nc3ccccc3n21` (stereo not given), the Potency result was “inactive”.

On to `CCCCn1c(=O)c2oc3ccccc3c2n(CC(=O)Nc2ccccc2OC)c1=O`, for which the Potency entry was “inactive”.

For the molecule `COc1ccccc1N1CCN(c2ccc(=O)n(CC(=O)NCc3ccc(OC(C)C)cc3)n2)CC1`, the Potency result is “inactive”.

For the molecule `O=C(NC1CC(=O)N(c2ccc(Cl)cc2)C1)C1CCCC1` (stereo not given), the Potency result was “inactive”.

As to `Cn1c(=NC(=O)c2ccc3c(c2)OCCO3)sc2cc(S(C)(=O)=O)ccc21`, the Potency entry is “inactive”.

With `O=C(CSc1nccn1Cc1ccc(Cl)cc1)NCc1ccccc1`, the Potency result was “inactive”.

With `CCC1(C)CC(=O)c2c(ccc3oc(C(=O)Nc4ccc(C(C)=O)cc4)c(C)c23)O1` (stereo not given), the Potency result was “inactive”.

As to `O=C(NCc1ccc(F)cc1)c1ccc(Cn2c(SCc3ccc(F)cc3)nc3cccnc32)cc1`, the Potency entry was “inactive”.

In the case of `CC(C)Cn1c(C2CC(=O)N(c3ccccc3Cl)C2)nc2ccccc21` (stereo not given), the Potency result is “inactive”.

Regarding `CCOC(=O)c1cccc(NS(=O)(=O)c2cn(C)c(C)n2)c1`, the Potency result was “inactive”.

For the molecule `COc1ccc(OC)c2sc(N3CCN(C(=O)C4COc5ccccc5O4)CC3)nc12` (stereo not given), the Potency result was “inactive”.

In the case of `Cc1cccc(N2CCN(C3=C(c4ccccc4)C(=O)c4ccccc43)CC2)c1C`, the Potency result was “inactive”.

In the case of `Cc1ccc(NC(=S)N2CCN(c3ncccn3)CC2)cc1C`, the Potency result is “inactive”.

In the case of `Cc1ccc(Cl)cc1NC(=O)CCC(=O)N1CC(C)Sc2ccccc21` (stereo not given), the Potency result is “inactive”.

Take `C/C(CC(=O)Nc1ccc(Cl)cc1)=N\NC(=O)C(=O)NCCO`: the Potency result is “inactive”.

In the case of `COc1ccc2cc(-c3nc(Cl)c4c5c(sc4n3)CC(C)CC5)c(=O)oc2c1` (stereo not given), the Potency result was “inactive”.

For the molecule `Cc1ccccc1CSCCNC(=O)c1ccc(Cl)c(S(=O)(=O)N2CCOCC2)c1`, the Potency result is “inactive”.

On to `Brc1ccc(-c2csc(N/N=C/c3ccc4c(c3)OCO4)n2)cc1`, for which the Potency entry was “inactive”.

In the case of `CCNC(=O)Cn1nc(C)n2c(cc3c(OC)cccc32)c1=O`, the Potency result is “inactive”.

For `CCOc1cc(CNCc2ccccn2)ccc1OCC(=O)NC(C)(C)C`, the Potency result was “inactive”.

Regarding `CCc1cc2c(-c3ccccc3)cc(=O)oc2c2c1OCN(Cc1ccc(C)cc1)C2`, the Potency result is “inactive”.

For `O=C(NCc1ccccc1Cl)C1=Cc2cc(Br)ccc2OC1`, the Potency result is “inactive”.

As for `Cc1csc2nc(COc3ccc(NC(=O)COc4ccccc4)cc3)cc(=O)n12`, the Potency entry is “inactive”.

Consider `CCCC(=O)Nc1ccc2oc(-c3ccc(O)c(Br)c3)nc2c1`, for which the Potency entry is “inactive”.

Consider `Brc1ccc(-c2noc(-c3ccccc3)n2)o1`, for which the Potency entry was “inactive”.

With `Cn1c(=O)c2c(nc(Oc3ccc(C#N)cc3)n2Cc2ccc(Cl)cc2Cl)n(C)c1=O`, the Potency entry is “inactive”.

Take `COC(=O)/C(NC(C)=O)=C(\C)c1ccc(Cl)cc1`: the Potency result is “inactive”.

For `O=C(NCc1ccccc1)C1CCN(S(=O)(=O)c2ccc3[nH]c(=O)ccc3c2)CC1`, the Potency result is “inactive”.

As to `CC(C)C(=O)Nc1cccc(NC(=O)c2ccc([N+](=O)[O-])cc2Cl)c1`, the Potency entry was “inactive”.

`O=C(CSc1nc2nccnc2c(=O)n1CCc1c[nH]c2ccccc12)Nc1ccccc1F`: the Potency entry was “inactive”.

`Cc1ccc2[nH]cc(CCCN3C(=O)c4ccccc4C3=O)c2c1`: the Potency result is “inactive”.

As to `COc1ccc(CCNC(=O)CN2C(=O)COc3ccc(S(=O)(=O)N4CCCC4)cc32)cc1OC`, the Potency entry is “inactive”.

In the case of `O=C(NC1CCCCC1)c1ccc2c(c1)N(Cc1ccc(Cl)cc1)C(=O)c1ccccc1S2=O` (stereo not given), the Potency result is “inactive”.

Turning to `Cc1cccc(-n2ncc(C(=O)N3CCC(C)CC3)c2C2CCN(C(=O)OC(C)(C)C)CC2)c1`, the Potency entry was “inactive”.

As for `CCOC(=O)c1c(C)[nH]c(C)c1S(=O)(=O)N1CCC(C(=O)Nc2ccc(C)c(Cl)c2)CC1`, the Potency result is “inactive”.

In the case of `COc1ccc(C(=O)OCC(=O)NC(=O)CCSc2ccccc2)cc1`, the Potency result is “inactive”.

On to `CCNC(=S)N1CCC(c2nc3cc(C)c(C)cc3[nH]2)CC1`, for which the Potency result was “inactive”.

As to `Cc1c(C(=O)NCc2ccccc2Br)oc2ccc3c(c12)C(=O)CC(C)(C)O3`, the Potency is 10 µM (active).

For the molecule `Cc1ccccc1CSc1nc(-c2ccccc2)nc2c1Cc1c(CO)cnc(C)c1O2`, the Potency result is “inactive”.

As to `N#C/C(=C\c1ccccc1F)c1nc2ccccc2c(=O)[nH]1`, the Potency entry is “inactive”.

For `COc1cccc(C(c2c(O)cc(C)n(Cc3ccco3)c2=O)N2CCN(c3ccccc3)CC2)c1` (stereo not given), the Potency entry was “inactive”.

As to `COc1ccc(OC)c(NC(=O)Cn2c(=O)n(Cc3ccccc3)c(=O)c3ccccc32)c1`, the Potency result is “inactive”.

`COc1ccc(NC(=O)Nc2cccc(-c3noc(C)n3)c2)cc1`: the Potency entry was “inactive”.

For `COc1cc(C(=O)N2CCN(C(=O)COc3cccc(C)c3)CC2)cc(OC)c1OC`, the Potency result was “inactive”.

On to `c1ccc(-c2noc(-c3cccs3)n2)nc1`, for which the Potency was 10 µM (active).

Turning to `COc1ccc(C(=O)COC(=O)CCCC(=O)Nc2cc(C(F)(F)F)ccc2Cl)cc1`, the Potency entry is “inactive”.

Regarding `O=C(Nc1ccccc1F)c1ccccc1-c1ccccc1`, the Potency entry was “inactive”.

Turning to `COC(=O)c1ccc(NC(=O)c2cnn(-c3ccc(Cl)cc3)c2C2CCN(C(=O)OC(C)(C)C)CC2)cc1`, the Potency result is “inactive”.

`CCCCOc1ccc(Cn2c(=O)oc3ccc(C)cc32)cc1OC`: the Potency entry is “inactive”.

On to `O=S(=O)(c1ccc(Br)cc1)c1nnn2c1nc(N1CCOCC1)c1sccc12`, for which the Potency entry is “inactive”.

As to `CC1CCCN(Cc2c(O)ccc3c(=O)c(Oc4ccc(C(C)(C)C)cc4)c(C(F)(F)F)oc23)C1` (stereo not given), the Potency entry is “inactive”.

Regarding `COc1ccccc1N1CCN(C(=O)C2CCN(S(=O)(=O)c3c(C)noc3/C=C/c3ccc(C)cc3)CC2)CC1`, the Potency result was “inactive”.

As for `CCc1nc2ccc(C(=O)N3CCN(c4cc(Cl)ccc4C)CC3)cc2nc1CC`, the Potency entry is “inactive”.

Turning to `COc1ccc(-n2ccnc(NCCc3ccc(Cl)cc3)c2=O)cc1OC`, the Potency result was “inactive”.

For `COc1ccc(N2CCN(c3cc(C)nc4nncn34)CC2)cc1`, the Potency result is “inactive”.
